# Rows were chosen to be rich in hits. Some 12% of all compounds tested hit in one or more screens of this group.
# Pf growth 96h: Primary qHTS for delayed death inhibitors of the malarial parasite plastid, 96 hour incubation; P. falciparum luciferase reporter growth, 96 h; Potency, µM (series often up to 28.7 µM), without a hit: at the top dose activity change, negative = inhibition, hits mostly inhibitors; 320,000 tested, 6.9% active; note: % is set by controls: 0 for no effect and ±100 for the full control effect
#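 Two parasite generations (96 h, 37 C, 5% CO2) of compound exposure in infected erythrocytes (0.05% parasitemia, 2% hematocrit). Luciferase-reporter P. falciparum; decreased luminescence indicates inhibited growth, aimed at apicoplast-acting delayed death.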
# Pf growth 48h: Primary qHTS for delayed death inhibitors of the malarial parasite plastid, 48 hour incubation. P. falciparum luciferase growth in erythrocytes, 48 h. Potency, µM (series often up to 28.7 µM), without a hit: top-dose activity change, negative = inhibition, hits mostly inhibitors. 310,000 tested, 5.9% active. AID 504832, 2011; note: % is set by controls: 0 for no effect and ±100 for the full control effect
#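 In quantitative HTS format, infected erythrocytes bearing luciferase-reporter parasites were treated for a single generation at 37 C. Luminescence after adding detection reagent served as the growth measure.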
# SARS PLpro yeast: qHTS of Yeast-based Assay for SARS-CoV PLP; S. cerevisiae expressing SARS-CoV PLpro, growth rescue; Potency, µM (highest dose often 32.9 µM), without a hit: at the highest dose activity, positive = growth rescue, most hits filed as activators; 330,000 tested, 0.19% active; calls by dose curve; note: 0% is about no effect; nearly all actives have a fitted effect of over 55% in size
# Sm TGR block: qHTS Assay for the Inhibitors of Schistosoma Mansoni Peroxiredoxins; purified TGR, DTNB reduction, TNB absorbance 405 nm; Potency, µM (series often up to 114 µM), for the others: top-dose activity change, negative = inhibition, hits mostly inhibitors; 360,000 tested, 3% active; note: % is set by controls: 0 for no effect and ±100 for the full control effect; nearly all actives have a fitted effect of over 60% in size
#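 TGR 20 nM + NADPH 100 uM (dispensed conc.), cpd preinc 15 min RT; start with NADPH (500 uM addition) then DTNB (15 mM addition). Kinetic TNB absorbance, 405 nm filter. Four-parameter Hill fit across titration.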
# The depositor's hits bear a star; ? = inconclusive; . = no result shown. Unless noted, calls come from the whole dose curve; as a rule, active = well fitted curve in the direction sought with a large enough effect; inconclusive = small, poorly fitted or top-dose-only effect, or another doubt; inactive = no such curve, though single readings can be large; an effect the other way counts as inactive or inconclusive. Potency is the fitted concentration of half-maximal effect.
SMILES,Pf growth 96h,Pf growth 48h,SARS PLpro yeast,Sm TGR block
COc1ccc(-c2cc(C(=O)N3CCOCC3)c3cc(C)ccc3n2)cc1,.,23%,-5%,0%
O=c1[nH]c(=O)n(CCC2=CCCCC2)c(O)c1C=NCCN1CCNCC1,.,21%,-7%,10µM*
Cc1ccc(S(=O)(=O)NCC(=O)N(CC(=O)NCC2CCCO2)Cc2ccc(Cl)cc2)cc1 (stereo unspecified),-18%,-12%,2%,5%
CCOP(=O)(OCC)C1(O)C(=O)Nc2ccccc21 (stereo unspecified),?,-6%,-9%,4%
COc1ccc(CN(C)C(C)C(=O)Nc2ccc([N+](=O)[O-])cc2Cl)cc1OC (stereo unspecified),12µM*,?,3%,-7%
COc1ccccc1NC1=C(NC(C)=O)C(=O)c2ccccc2C1=O,?,3.7µM*,-4%,4µM*
O=C(Cn1cnc2c(NCc3ccccc3)ncnc21)NCCCN1CCCC1=O,.,.,8%,.
Cc1cc(=O)c(C(=O)Nc2ccc(N3CCOCC3)cc2N2CCOCC2)nn1-c1ccccc1Cl,.,.,-3%,.
O=c1c2ccccc2oc2cc(-c3ccc4cc[nH]c4c3)ccc12,.,.,1%,.
O=c1c2ccccc2c(C=NCCCN2CCOCC2)c(O)n1Cc1ccccc1,-12%,10µM*,3%,-3%
COc1ccc(C(O)c2cc(OC)ccc2OP(=O)(N(C)C)N(C)C)cc1 (stereo unspecified),5.2µM*,10µM*,8%,1%
Cn1cc(CN2CCN(CC(C)(C)C)C(CCO)C2)c2ccccc21 (stereo unspecified),1.5µM*,-10%,-1%,-25%
O=C(Cn1cc2c(n1)CCCC2)Nc1cc(C(F)(F)F)ccc1Cl,.,.,.,-13%
COc1ccc(NC(=O)Cc2c(SC)c3ccccc3n2Cc2ccccc2)cc1,7.4µM*,12µM*,-6%,7%
CC(=O)O[C@@]1(C)C[C@@H](O)[C@]2(O)C=CO[C@@H](O[C@@H]3O[C@H](CO)[C@@H](O)[C@H](O)[C@H]3O)[C@@H]21,40%,31%,0%,-5%
CSCC[C@H](NC(=O)N1C[C@H]2C[C@@H](C1)c1cccc(=O)n1C2)C(=O)Nc1ccc(NC(C)=O)cc1,-26%,28%,-4%,5%
CCCCN(C)CCNC(=O)CCn1nc(-c2ccc(C)cc2)ccc1=O,3%,10%,-1%,-12%
CCOc1ccc(N=Nc2ccc(O)c3ncccc23)cc1,-3%,0.74µM*,1%,1%
Cc1nn(Cc2ccccc2)c(C)c1C(=O)N1CCN(S(=O)(=O)/C=C/c2ccccc2)CC1,4.1µM*,12µM*,0%,-11%
O=[N+]([O-])c1ccc(NC(=S)NCCc2ccc(F)cc2)cc1,5.2µM*,10µM*,-87%,-24%
CNc1cccccc1=S,12%,-14%,-6%,5.6µM*
COc1ccc(C2=C/C(=C\c3ccc(OC(C)=O)cc3)C(=O)O2)cc1,-5%,0%,4%,50µM*
COc1ccc(C)cc1NC(=O)CN1C(=O)COc2ccc(S(=O)(=O)N3CCCCC3)cc21,-12%,-18%,1%,5%
COC(=O)CN(c1nc(C)c(Br)c(OC)n1)S(=O)(=O)c1ccccc1,217%,?,-10%,10%
COc1ccc(NC(=S)NCCc2ccccc2)c(C)c1,15µM*,?,-7%,-6%
SMILES,Pf growth 96h,Pf growth 48h,SARS PLpro yeast,Sm TGR block
CC1=C(C)CC(C(=O)Nc2cccc(Cl)c2)C(C(=O)O)C1 (stereo unspecified),71%,-14%,28%,-24%
COc1ccc(-c2nc(C)c(CCNC(=O)c3cccc(C)c3)s2)cc1OC,.,.,.,-2%
CC(C)COP(=O)(OCC(C)C)C(Nc1ccccc1)c1ccccc1 (stereo unspecified),?,?,-4%,-1%
CCOC(=O)C1CCN(S(=O)(=O)c2cc(Cl)c(C)cc2OC)CC1,1%,7%,-1%,1%
CC(C)N1CCN(Cc2coc3ccccc3c2=O)CC1CCO (stereo unspecified),0%,17%,1%,?
COc1ccccc1N1CCN(C(=O)c2sc3ncnc(N4CCN(c5ccccn5)CC4)c3c2C)CC1,2%,12µM*,1%,-14%
CC[n+]1c(C)sc2c3ccsc3ccc21,33%,15µM*,2%,10%
O=C(Nc1cccc(S(=O)(=O)NC2=NCCCCC2)c1)c1cc(-c2ccco2)nc2ccccc12,?,?,0%,11µM*
CCOc1ccc(Nc2nc(-c3cccc(Cl)c3)c3c(n2)-c2ccccc2OC3)cc1,.,.,.,-10%
O=S(=O)(NCCc1ccccc1F)c1cccc(S(=O)(=O)N2CCOCC2)c1,6.6µM*,-5%,10%,4%
COC(=O)C1=C(C)N(C2CCCCC2)C(=O)C1,1.9µM*,1%,1%,2%
Cn1nc(C(=O)NCc2ccccc2CN2CCCC2)c2ccccc2c1=O,15µM*,?,0%,-9%
COc1cc(OC)c(NC(=O)C2CCCN(c3ncnc4c3nc3n4CCCCC3)C2)cc1Cl (stereo unspecified),.,.,.,1%
O=c1[nH]c(=O)n(Cc2ccccc2)c(O)c1C=NCCN1CCNCC1,.,19%,11%,35µM*
CCCn1c(=NC(=O)c2cc3ccccc3o2)c(C(=O)OCC)cc2c(=O)n3ccccc3nc21,.,.,.,0%
O=C1CC(=C2c3ccccc3-c3ccccc32)C(=O)N1CCCCN1CCN(c2ccccc2)CC1,6.6µM*,4.1µM*,-29%,?
Cc1ccc(-c2cc(C(F)F)nc(NCc3cccnc3)n2)cc1,17%,13µM*,-39%,-7%
CCN(CC)C(=O)C1CCCN(c2ccc([N+](=O)[O-])cc2)C1 (stereo unspecified),1.7µM*,3%,0%,5%
Cc1nc(CCNC(=O)C2CCC(=O)N(Cc3cccc(F)c3)C2)sc1C (stereo unspecified),25%,5%,?,-15%
COc1cc2c(cc1OC)C(C1C(=O)CC(C)(C)CC1=O)N(C(=O)CCl)CC2 (stereo unspecified),-20%,34%,-14%,?
COc1ccc(OC)c(NC(=O)c2sc3ncnc(N4CCN(c5ccccn5)CC4)c3c2C)c1,?,8.3µM*,3%,0%
Cc1ccc(-n2nc3c(c2NC(=O)c2cccs2)CS(=O)(=O)C3)c(C)c1,0.59µM*,22%,26%,?
COc1cccc(-c2nc(CS(=O)CC(=O)NCCCOC(C)C)c(C)o2)c1 (stereo unspecified),0%,16%,4%,25µM*
COc1cccc(NC(C)C(=O)Nc2cc([N+](=O)[O-])ccc2Cl)c1 (stereo unspecified),15µM*,-26%,-10%,-15%

# High-throughput results: PubChem BioAssay, National Center for Advancing Translational Sciences (NCATS)
